Screening results deposited in PubChem BioAssay by several laboratories.
Compounds with a hit are over-represented: about 4.2% of the library has one in this group of screens.
tim23-1 inh = growth inhibitors of tim23-1 mutant yeast | S. cerevisiae tim23-1 growth, BacTiter-Glo luminescence, 24 h | inhibition, % at 20 µM | 330,000 compounds, 1.3% hits | AID 463212;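 active = growth inhibition of the mutant yeast at or above 50%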;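 also: temperature-sensitive mutant grown at 25 °C; plate controls were DMSO-treated mutant yeast for no effect and medium wells lacking yeast for full effect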
NALP1 inh = NALP1 inhibition; S. cerevisiae NALP1/ASC/caspase-1 growth, X-gal OD620, 72 h; inhibition, % at 10 µM; 280,000 compounds, 0.61% hits; AID 2071; in the data active = inhibition mostly above about 24%, no sharp cut-off; inactive = mostly below about 32%
NALP3 yeast inh = NALP3 inhibition in yeast; Yeast reconstituted NLRP3/ASC/caspase-1, beta-gal luminescence, 24 h; inhibition, % at 10 µM; 330,000 compounds, 0.39% hits;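 active = inhibition of 50% or more; inactive = inhibition below 50%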;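 also: plate controls were induced DMSO wells for no effect and uninduced yeast grown without galactose for full effect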
TIM10 inh = growth inhibitors of TIM10 yeast strain; 330,000 compounds, 1.4% hits; AID 463195; S. cerevisiae TIM10 strain growth, BacTiter-Glo luminescence, 24 h; inhibition, % at 10 µM;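 active = inhibition of 40% or more at the single tested concentration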;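 also: wild-type TIM10 isogenic control strain grown at permissive 25 °C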
PfHsp90 set2 = reduces growth (ATP signal) of yeast expressing P. falciparum Hsp90; S. cerevisiae expressing PfHsp90, BacTiter-Glo ATP, 48 h; yeast lacking PDR1 and PDR3 efflux regulators; inhibition, % at 9.4 µM; 310,000 compounds, 0.32% hits; AID 504621;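 active = every replicate shows inhibition above about 80%, whatever the replicate mean, limit read from the data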;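 also: 0% = DMSO neutral controls and 100% = 20 µM radicicol positive controls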
tim10-1 inh = growth inhibitors of tim10-1 mutant yeast. 330,000 compounds, 2.2% hits. S. cerevisiae tim10-1 ts strain growth, BacTiter-Glo, 24 h. inhibition, % at 20 µM;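 active = inhibition of at least 40%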;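 also: mutant grown at 25 °C; 0% = DMSO wells with yeast and 100% = wells holding no yeast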
tim10-1 conf = tim10-1 yeast growth inhibition, confirmed. 7,400 compounds, 56% hits. S. cerevisiae tim10-1 ts strain growth, BacTiter-Glo, 24 h. AID 463213. shares compounds with tim10-1 inh. inhibition, % at 20 µM;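 active = inhibition of yeast growth at or above a set limit in either of two repeat tests at 20 µM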;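 also: tim10-1 mutant grown at permissive 25 °C to find synthetic lethal compounds; 0% = DMSO yeast wells and 100% = medium wells without yeast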
An asterisk follows results filed as active; . = no result shown.

SMILES	tim23-1 inh	NALP1 inh	NALP3 yeast inh	TIM10 inh	PfHsp90 set2	tim10-1 inh	tim10-1 conf
COc1ccc(S(=O)(=O)NC(N)=NCCc2ccccc2)cc1	4	7	19	-5	13	15	.
Cc1ccc(NC(=O)c2cc(C)n(-c3cccc(C)c3)c2C)cc1	43	7	18	34	-13	16	.
Cc1nn(Cc2ccc(Cl)cc2Cl)c(C)c1NC(=O)C1C2CCC(O2)C1C(=O)O (stereo not given)	6	10	18	-1	3	41*	21
COc1cc(CC(=O)OCC(=O)c2ccc(F)cc2)cc(OC)c1OC	3	.	2	2	29	-10	.
COc1ccc(Br)cc1C(=O)Nc1cccc(NC(=O)c2ccco2)c1	49	5	5	14	-9	42*	31*
O=C(NCCOC(=O)Nc1cccc2ccccc12)OCc1ccccc1	.	.	.	.	6	.	.
O=C(O)c1ccc(/C=C/c2ccc3cccc(O)c3n2)cc1	21	-21	19	15	-31	18	.
O=C(c1ccccc1)C(CCc1ccccn1)CCc1ccccn1	.	.	.	.	-5	.	.
CC(C)CC(=O)Nc1c2c(nn1-c1cccc(Cl)c1)CS(=O)(=O)C2	-1	1	7	2	8	-15	.
Cc1cc(-c2ccc(C(C)C)c(S(=O)(=O)Nc3ccccn3)c2)on1	21	11	12	8	2	17	.
Cc1cc(C)c(S(=O)(=O)c2ccccc2)c(OC(=O)c2c(Cl)cc(Cl)cc2Cl)n1	-15	14	8	36	19	41*	36*
NC(=O)c1sc2nc3c(c(-c4ccco4)c2c1N)CCC3	24	0	9	8	-15	38	.
Cc1ccc(Cl)c(OC(=O)C2CSC3(C)CCC(=O)N23)c1 (stereo not given)	40	.	3	27	9	40*	27
O=S(=O)(NCCOc1ccccc1)c1ccc2ccccc2c1	4	-5	-3	-9	-23	11	.
CCOC(=O)CN1C(=O)N[C@@H](c2cccc(F)c2)C(C(=O)OC)=C1C	38	.	-17	21	1	27	.
O=C(Nc1scc(-c2ccc(F)cc2)c1C(=O)O)c1ccco1	20	-1	22	2	41	-8	.
CC1=CC(=O)C=C(C)C1=NOC(=O)/C=C\c1ccccc1	32	-11	-17	37	4	46*	32*
Cc1ccccc1NC(=O)CSc1ccsc1[N+](=O)[O-]	19	18	24	15	-6	20	.
Cc1nc2cc(Cl)ccc2n1-c1ccccc1	24	.	13	-4	-1	47*	19
O=C(Nc1cccc2ccccc12)N1CCN(c2ccccc2)CC1	3	10	23	-11	5	-15	.
Cc1ccc(CNC(=O)Cc2csc(Nc3nc(=S)[nH]c4ccccc34)n2)cc1	4	15	25	4	.	40	26
CCN(CC)CC(=O)Nc1sc(C)cc1C(=O)c1ccccc1	35	10	22	12	0	7	.
C/C(=N/NS(=O)(=O)c1ccccc1)c1ccc(Cl)cc1	13	-1	6	32	9	40	20
NS(=O)(=O)c1ccc(NCc2ccccc2OCc2ccc(F)cc2)cc1	38	10	1	9	.	44*	19
CCN(CC)S(=O)(=O)c1ccc2oc(C(=O)N3CCc4ccccc4C3)c(C)c2c1	34	43	0	5	30	43*	30*
SMILES	tim23-1 inh	NALP1 inh	NALP3 yeast inh	TIM10 inh	PfHsp90 set2	tim10-1 inh	tim10-1 conf
O=C(NCc1ccc2c(c1)OCO2)c1nc(S(=O)(=O)Cc2ccccc2F)ncc1Cl	36	7	19	-21	-8	-17	.
COC(=O)c1ccccc1NC(=O)C1CCCN(S(=O)(=O)c2ccc(F)cc2)C1 (stereo not given)	40	37	33	10	0	27	.
OC(COc1ccccc1)Cn1c2ccccc2c2ccccc21 (stereo not given)	26	22	22	31	24	42*	51*
CCOC(=O)C1NN=C(C(=O)c2ccccc2)C1c1ccc(Cl)cc1 (stereo not given)	29	16	-16	9	-24	43*	19
COc1ccc(C2c3c(ncn(Cc4ccco4)c3=N)Oc3ccc4ccccc4c32)cc1 (stereo not given)	35	27	12	33	3	34	.
CC[N+](CC)(CC#Cc1ccccc1)CC(=O)c1ccc(Cl)cc1	22	42	-4	-5	-5	51*	45*
Cc1cc(N2C3CCC2CC(O)(c2ccc(F)cc2)C3)nc(-c2ccccc2)n1 (stereo not given)	46	19	8	40	17	48*	37*
CCOc1ccc(NC(=O)CCCn2c(=S)[nH]c3ccsc3c2=O)cc1	11	-6	-4	8	10	20	.
COc1cc(C(=O)NC(=S)Nc2ccc(Cl)cn2)cc(OC)c1OC	-5	1	25	12	9	42*	17
O=[N+]([O-])c1ccc(Nc2ccc(Cl)cc2)nc1	42	-6	-14	11	-9	59*	42*
C/C(=N/NC(=O)c1cc2ccccc2cc1O)C1C(=O)c2ccccc2C1=O	27	-5	13	20	-21	47*	32*
COc1ccc(/C=C(/C(=O)Nc2ccccc2C(=O)NC(C)C)c2ccccc2)cc1	2	16	19	33	.	35	.
COC(=O)C(C)SC1=N/C(=C/c2ccc(-n3cncn3)cc2)C(=O)N1 (stereo not given)	10	.	-6	1	-2	16	.
C/C(=N\NC(N)=S)C12CC3CC(CC(C3)C1)C2	46	-20	11	26	-14	43*	-21
Cc1ccc(NC(=S)Nc2cccc3ccccc23)cc1F	36	10	27	27	-16	49*	26
CCN(CC)CCSc1nnc2c3cc(C)ccc3n(Cc3ccccc3)c2n1	9	2	21	10	.	15	.
CCNC(=S)NNC(=O)c1ccccc1OC(F)F	9	33	13	2	9	7	.
CCN1CCN(c2ccc(S(=O)(=O)N3CCOCC3)cc2N)CC1	3	.	12	-1	.	-10	.
Cc1sc2ncnc(N3CCCCC3)c2c1C	39	-1	19	5	-13	19	.
